Results filed as inconclusive are left out. Calls of active or inactive are those of the source. Unless noted, calls follow the shape of the dose curve; as a rule, active = well fitted curve in the direction sought with a large enough effect; inconclusive = small, poorly fitted or top-dose-only effect, or another doubt; inactive = no such curve, though single readings can be large; an effect the other way counts as inactive or inconclusive.

Chain of Parathyroid hormone/parathyroid hormone-related peptide receptor (Homo sapiens) (Q03431 whole entry, looked up): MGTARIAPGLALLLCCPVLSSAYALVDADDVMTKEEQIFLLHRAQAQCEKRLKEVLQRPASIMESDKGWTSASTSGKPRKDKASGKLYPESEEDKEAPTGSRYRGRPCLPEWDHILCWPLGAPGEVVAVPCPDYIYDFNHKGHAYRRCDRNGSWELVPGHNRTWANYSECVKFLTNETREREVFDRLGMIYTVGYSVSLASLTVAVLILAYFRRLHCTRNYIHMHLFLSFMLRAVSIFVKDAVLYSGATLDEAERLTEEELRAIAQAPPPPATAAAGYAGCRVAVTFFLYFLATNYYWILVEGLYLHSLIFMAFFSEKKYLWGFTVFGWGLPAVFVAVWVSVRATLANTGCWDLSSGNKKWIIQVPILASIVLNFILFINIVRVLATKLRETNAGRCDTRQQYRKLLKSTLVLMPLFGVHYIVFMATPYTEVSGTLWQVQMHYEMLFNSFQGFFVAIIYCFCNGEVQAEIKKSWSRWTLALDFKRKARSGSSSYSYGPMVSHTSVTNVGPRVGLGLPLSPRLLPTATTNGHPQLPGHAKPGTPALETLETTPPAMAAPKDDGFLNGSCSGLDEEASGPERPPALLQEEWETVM
T1 sequence (P78324 whole entry, looked up): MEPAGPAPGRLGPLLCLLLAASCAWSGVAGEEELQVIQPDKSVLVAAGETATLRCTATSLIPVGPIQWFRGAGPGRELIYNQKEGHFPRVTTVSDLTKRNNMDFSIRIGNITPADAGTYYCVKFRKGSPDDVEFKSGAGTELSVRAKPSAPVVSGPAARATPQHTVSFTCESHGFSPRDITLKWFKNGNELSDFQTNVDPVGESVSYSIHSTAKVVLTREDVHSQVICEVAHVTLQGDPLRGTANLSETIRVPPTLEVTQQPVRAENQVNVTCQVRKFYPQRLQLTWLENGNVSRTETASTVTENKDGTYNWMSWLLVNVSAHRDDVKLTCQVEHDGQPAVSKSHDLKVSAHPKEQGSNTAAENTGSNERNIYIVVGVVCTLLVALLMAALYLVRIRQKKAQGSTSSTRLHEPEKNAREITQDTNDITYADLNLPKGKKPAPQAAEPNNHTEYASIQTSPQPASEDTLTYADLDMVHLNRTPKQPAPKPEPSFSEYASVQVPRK
T1 sequence (Q08722 whole entry, looked up): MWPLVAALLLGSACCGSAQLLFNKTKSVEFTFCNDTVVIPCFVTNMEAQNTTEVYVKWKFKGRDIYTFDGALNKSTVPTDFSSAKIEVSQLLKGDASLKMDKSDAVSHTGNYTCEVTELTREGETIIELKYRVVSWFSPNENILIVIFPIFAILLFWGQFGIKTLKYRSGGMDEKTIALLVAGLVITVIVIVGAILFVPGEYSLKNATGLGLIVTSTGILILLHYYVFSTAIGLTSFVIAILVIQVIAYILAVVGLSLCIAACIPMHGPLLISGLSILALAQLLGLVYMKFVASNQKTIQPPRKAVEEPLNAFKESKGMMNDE

One assay concerns the target T1, Tyrosine-protein phosphatase non-receptor type substrate 1 (Homo sapiens) + Leukocyte surface antigen CD47 (Homo sapiens) (UniProt P78324+Q08722). Kind of assay: CD47-SIRPalpha protein protein interaction - LANCE assay qHTS validation (AID 1347057; active = well fitted curve in the direction sought with a large enough effect in the signal ratio, with a control signal flat, not every such curve was filed as active; the % refers to the signal ratio; also: potency is read from the fitted curve at half-maximal effect; as to activity change, negative = inhibition: 0% is about no effect). As to conditions: Recombinant CD47-His / biotin-SIRPalpha, TR-FRET ratio; series mostly up to 38.3 µM; activity change, negative = inhibition: at the top concentration. Put shortly: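 First, His-tagged CD47 and Eu-labelled anti-His antibody met the compound for 30 min; next, site-specifically biotinylated SIRPalpha was added for 30 min; finally streptavidin-APC was added before reading the TR-FRET ratio.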
On the technique in general: TR-FRET usually uses a lanthanide donor and a delayed reading to cut background.
On to `CCOC(=O)C12CC1/C(=N/O)c1ccccc1O2` (stereo unspecified), for which the “activity change, negative = inhibition” value is 1.98% (inactive).

Consider `O=[N+]([O-])c1cccc2c(Br)[nH]nc12`, for which the “activity change, negative = inhibition” value is 3.75% (inactive).

`C[C@H](NC(=O)/C(C#N)=C/c1ccc(O)c(O)c1)c1ccccc1`: the “activity change, negative = inhibition” value was 0% (inactive).

With `CC(C)NC[C@H](O)COc1ccc(CC(N)=O)cc1`, the “activity change, negative = inhibition” value is 0.132% (inactive).

As to `CCN(CC)CCCCCCCCOC(=O)c1cc(OC)c(OC)c(OC)c1`, the “activity change, negative = inhibition” value was 0.132% (inactive).

Take `O=C(O)C1=CC(=C(c2ccc(O)c(C(=O)O)c2)c2ccc(O)c(C(=O)O)c2)C=CC1=O`: the Potency was 11.7 µM (active).

Consider `N#Cc1cc([N+](=O)[O-])c2sc(C(N)=O)[n+]([O-])c2c1`, for which the “activity change, negative = inhibition” value is 1.24% (inactive).

As for `O=[N+]([O-])c1cccc2cn[nH]c12`, the “activity change, negative = inhibition” value was 1.01% (inactive).

As for `NC/C=C\C(=O)O`, the “activity change, negative = inhibition” value was -0.279% (inactive).

Turning to `N#C/C(=C\c1ccc(O)c(O)c1)C(=O)NCCc1ccccc1`, the “activity change, negative = inhibition” value was -1.31% (inactive).

For `Nc1ncnc2c1c(-c1ccc(Oc3ccccc3)cc1)cn2C1CCCC1`, the “activity change, negative = inhibition” value is 1.16% (inactive).

`CN1Cc2sccc2C(c2ccc(O)c(O)c2)C1` (stereo unspecified): the “activity change, negative = inhibition” value was 2.34% (inactive).

In the case of `O=C(O)c1ccccc1Nc1ccccc1`, the “activity change, negative = inhibition” value was 0.965% (inactive).

On to `CN1CCN(c2nc3cc(C(F)(F)F)ccc3n3cccc23)CC1`, for which the result was inactive.

Regarding `CCCCCCCCCC(=O)NC(CN1CCOCC1)[C@H](O)c1ccccc1` (stereo partly specified), the “activity change, negative = inhibition” value is 1.36% (inactive).

As to `COC(=O)C(N)Cc1ccc(Cl)cc1` (stereo unspecified), the “activity change, negative = inhibition” value was 1.24% (inactive).

With `CC[C@H](NC(=O)c1c(C)c(-c2ccccc2)nc2ccccc12)c1ccccc1`, the “activity change, negative = inhibition” value was 0.685% (inactive).

As for `Cc1ccc([N+](=O)[O-])cc1S(=O)(=O)N(C)C`, the “activity change, negative = inhibition” value is 0.835% (inactive).

The target of another assay is T1, Tyrosine-protein phosphatase non-receptor type substrate 1 (Homo sapiens) + Leukocyte surface antigen CD47 (Homo sapiens). Kind of assay: CD47-SIRPalpha protein protein interaction - HTRF assay qHTS validation (AID 1347058; active = well fitted curve in the direction sought with a large enough effect in the signal ratio, not every such curve was filed as active; the % refers to the signal ratio; also: 0% is about no effect). As to conditions: TR-FRET HTRF CD47-His / biotin-SIRPalpha binding, ratio 665/615; series mostly up to 38.3 µM; activity change, negative = inhibition: at the top concentration. Put shortly: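 TR-FRET read (Ch1/Ch2 ratio) of soluble extracellular CD47 and Avi-biotinylated SIRPalpha domains in PBS pH 7.4 with 0.05% IGEPAL; 7-point compound titration. Sequential 30 min room-temperature steps; non-biotinylated SIRPalpha as control inhibitor.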
As for `CC(=O)/C(C)=N/O`, the “activity change, negative = inhibition” value is -0.156% (inactive).

For the molecule `CC(C)NC[C@H](O)COc1cccc2ccccc12`, the “activity change, negative = inhibition” value is 0.665% (inactive).

For `Cc1cccc(C)c1OCC(N)C(C)C` (stereo unspecified), the “activity change, negative = inhibition” value is -4.9% (inactive).

In the case of `CCCCCCC/C=C\CCCCCCCCC(=O)O`, the “activity change, negative = inhibition” value is 0.141% (inactive).

Another assay has the same target. Kind of assay: CD47-SIRPalpha protein protein interaction - Alpha assay qHTS validation (AID 1347059).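 Also: bead proximity luminescence from CD47 binding SIRPalpha after compound preincubation with SIRPalpha.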 Also: potency is read from the fitted curve at half-maximal effect. As to activity change, negative = inhibition: % is scaled to controls: 0 for no effect and ±100 for the full control effect. As to conditions: AlphaScreen CD47-His/biotin-SIRPalpha binding, LOPAC; series mostly up to 38.3 µM; activity change, negative = inhibition: at the top concentration. A digest of the protocol:
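Binding is measured by AlphaScreen proximity: Ni-NTA acceptor beads capture His-CD47, streptavidin donor beads capture biotin-SIRPalpha. Each of three additions (SIRPalpha with compound, CD47, beads) incubates 30 min at room temperature protected from light.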
(In general: In qHTS, concentration-response curves come from the screen itself.)
Consider `CCOC(=O)C12CC1/C(=N/O)c1ccccc1O2` (stereo unspecified), for which the “activity change, negative = inhibition” value is -0.11% (inactive).

With `CC[C@@H]1Cc2cc(O)ccc2C2=C1c1ccc(O)cc1C[C@H]2CC`, the “activity change, negative = inhibition” value was -29.3% (inactive).

Turning to `CCCn1c(=O)c2[nH]c(-c3ccc(S(=O)(=O)O)cc3)nc2n(CCC)c1=O`, the “activity change, negative = inhibition” value is 3.58% (inactive).

Turning to `O=[N+]([O-])c1cccc2c(Br)[nH]nc12`, the “activity change, negative = inhibition” value is -6.34% (inactive).

Regarding `C[C@H](NC(=O)/C(C#N)=C/c1ccc(O)c(O)c1)c1ccccc1`, the “activity change, negative = inhibition” value was -2.16% (inactive).

Consider `CC(C)NC[C@H](O)COc1ccc(CC(N)=O)cc1`, for which the “activity change, negative = inhibition” value was 1.5% (inactive).

For `CCN(CC)CCCCCCCCOC(=O)c1cc(OC)c(OC)c(OC)c1`, the “activity change, negative = inhibition” value is 2.51% (inactive).

`CC#CCOC(=O)c1c(C)nc2sc3c(c2c1N)CCC(O)C3` (stereo unspecified): the “activity change, negative = inhibition” value is -1.55% (inactive).

For the molecule `N#Cc1cc([N+](=O)[O-])c2sc(C(N)=O)[n+]([O-])c2c1`, the “activity change, negative = inhibition” value was -15.8% (inactive).

For `O=[N+]([O-])c1cccc2cn[nH]c12`, the “activity change, negative = inhibition” value is 1.24% (inactive).

Consider `NC/C=C\C(=O)O`, for which the “activity change, negative = inhibition” value was 1.29% (inactive).

Regarding `CC[n+]1c(/C=C/C=C2/N(C)c3ccccc3C2(C)C)sc2ccccc21`, the Potency is 7.36 µM (active).

Regarding `CC(C)NC[C@H](O)COc1cccc2ccccc12`, the “activity change, negative = inhibition” value is -2.51% (inactive).

Turning to `CN1Cc2sccc2C(c2ccc(O)c(O)c2)C1` (stereo unspecified), the “activity change, negative = inhibition” value was -3.07% (inactive).

Turning to `O=C(O)c1ccccc1Nc1ccccc1`, the “activity change, negative = inhibition” value was -8.52% (inactive).

Turning to `Cc1cccc(C)c1OCC(N)C(C)C` (stereo unspecified), the “activity change, negative = inhibition” value was 2.22% (inactive).

Turning to `CN(C)S(=O)(=O)c1ccc2c(c1)/C(=C/c1cc3c([nH]1)CCCC3)C(=O)N2`, the “activity change, negative = inhibition” value is -13.7% (inactive).

Take `O=C1NC(=O)c2cc(Nc3ccccc3)c(Nc3ccccc3)cc21`: the “activity change, negative = inhibition” value is -16.3% (inactive).

Take `CCCCCCCCCC(=O)NC(CN1CCOCC1)[C@H](O)c1ccccc1` (stereo partly specified): the “activity change, negative = inhibition” value was -0.266% (inactive).

As for `CCCCCCC/C=C\CCCCCCCCC(=O)O`, the “activity change, negative = inhibition” value is -20% (inactive).

As for `CC[C@H](NC(=O)c1c(C)c(-c2ccccc2)nc2ccccc12)c1ccccc1`, the “activity change, negative = inhibition” value was -1.59% (inactive).

The target of a further assay is Parathyroid hormone/parathyroid hormone-related peptide receptor (Homo sapiens) (UniProt Q03431). Kind of assay: qHTS for PTHR1 Agonists: Optimization Screen against the NCGC LOPAC library (AID 1347079).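 Also: GloSensor cAMP luminescence in HEK-293 GP2 cells expressing human PTHR1 with IBMX; 0% is about no effect.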 The note with it: HEK293 GP2 PTHR1 GloSensor cAMP luminescence, 1 h; series mostly up to 57.1 µM; activation: at the top concentration. Put shortly:
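Agonist readout: GloSensor cAMP luminescence, read after 15 min at room temperature. HEK-293-derived GP2 line carries PTHR1; compounds tested as a titration for 1 hr at 37C in presence of IBMX. M-PTH (1-15) served as control.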
`COc1ccccc1N1CCN(CCN(C(=O)c2ccc(F)cc2)c2ccccn2)CC1`: the “activation” value is 5.54% (inactive).

Regarding `CC[C@@H]1Cc2cc(O)ccc2C2=C1c1ccc(O)cc1C[C@H]2CC`, the “activation” value is -27.3% (inactive).

In the case of `CCCn1c(=O)c2[nH]c(-c3ccc(S(=O)(=O)O)cc3)nc2n(CCC)c1=O`, the “activation” value was -31.7% (inactive).

Consider `Cn1c(=O)c2[nH]c(-c3ccc(S(=O)(=O)O)cc3)nc2n(C)c1=O`, for which the “activation” value is 19.8% (inactive).

Take `O=C(O)C1=CC(=C(c2ccc(O)c(C(=O)O)c2)c2ccc(O)c(C(=O)O)c2)C=CC1=O`: the “activation” value is -12.1% (inactive).

As to `CC(=O)/C(C)=N/O`, the “activation” value is 48.7% (inactive).

As for `CC#CCOC(=O)c1c(C)nc2sc3c(c2c1N)CCC(O)C3` (stereo unspecified), the “activation” value was 16% (inactive).

Take `CC(=O)O[C@H]1CC2(C)[C@@H](C[C@@H](O)[C@H]3[C@@]4(C)CC[C@@H](O)[C@@H](C)[C@@H]4CC[C@@]32C)C1=C(CCC=C(C)C)C(=O)O` (stereo partly specified): the “activation” value was 7.76% (inactive).

For `CC[n+]1c(/C=C/C=C2/N(C)c3ccccc3C2(C)C)sc2ccccc21`, the “activation” value is -5.71% (inactive).

For `N#C/C(=C\c1ccc(O)c(O)c1)C(=O)NCCc1ccccc1`, the “activation” value is 6.19% (inactive).

Take `CC(C)NC[C@H](O)COc1cccc2ccccc12`: the “activation” value is -45.6% (inactive).

For `Nc1ncnc2c1c(-c1ccc(Oc3ccccc3)cc1)cn2C1CCCC1`, the “activation” value was 17% (inactive).

For `O=c1[nH]c(=S)[nH]c(-c2ccccc2)c1Cc1c(O)ccc2ccccc12`, the “activation” value is 3.36% (inactive).

Take `Cc1cccc(C)c1OCC(N)C(C)C` (stereo unspecified): the “activation” value was -34.3% (inactive).

With `CC(O)C(O)[C@H]1CNc2nc(N)[nH]c(=O)c2N1` (stereo partly specified), the “activation” value was -1.05% (inactive).

`CN(C)S(=O)(=O)c1ccc2c(c1)/C(=C/c1cc3c([nH]1)CCCC3)C(=O)N2`: the “activation” value is 25.2% (inactive).

Consider `O=C1NC(=O)c2cc(Nc3ccccc3)c(Nc3ccccc3)cc21`, for which the “activation” value was 7.41% (inactive).

As for `O=c1cc(-c2ccccc2)[nH]c2nc(Cl)ccc12`, the “activation” value is -36.5% (inactive).

Consider `Nc1ccc(-c2nc3ccc(-c4nc5ccc(N)cc5[nH]4)cc3[nH]2)cc1`, for which the “activation” value was -1.44% (inactive).

On to `CN1CCN(c2nc3cc(C(F)(F)F)ccc3n3cccc23)CC1`, for which the “activation” value is 5.28% (inactive).

For `Nc1ccc2c3c(cccc13)C(=O)NC2=O`, the “activation” value is -47.3% (inactive).

With `CCCCCCC/C=C\CCCCCCCCC(=O)O`, the “activation” value was -7.46% (inactive).

Turning to `Cc1ccc([N+](=O)[O-])cc1S(=O)(=O)N(C)C`, the “activation” value is 29% (inactive).

The record behind these values is PubChem BioAssay (NCATS).
